Compounds without any hit were thinned out: in the full panel of roughly 79,000, 15% have a hit. Activity calls are given as the source filed them. Rule as the data show it: active = growth inhibition above about 70%; inactive = the rest.
Tests used:
[1] = NCI Yeast Anticancer Drug Screen. Data for the rad50 strain (AID 155);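 also: 0% = growth of vehicle-only cultures of the same strain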; conditions: S. cerevisiae rad50 strain growth inhibition, hits give high values
Summary of the method: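 Vehicle-treated cultures provide the reference for the growth inhibition reported for compound-exposed, repair-deficient yeast.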

[2] = NCI Yeast Anticancer Drug Screen. Data for the mec2-1 strain (AID 157); conditions: S. cerevisiae mec2-1 strain, hits give high values
Summary of the method: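 Using mec2-1 yeast: add compound, measure growth, express inhibition versus vehicle-treated cultures.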

[3] = NCI Yeast Anticancer Drug Screen. Data for the sgs1 mgt1 strain (AID 161);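 also: 0% = growth of cultures given vehicle only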; conditions: S. cerevisiae sgs1 mgt1 strain, hits give high values
Summary of the method: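 This yeast growth screen uses a strain with defined DNA-repair lesions; compound-treated growth is compared with vehicle-treated growth.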

[4] = NCI Yeast Anticancer Drug Screen. Data for the cln2 rad14 strain (AID 165);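 also: 0% = growth equal to vehicle treated cultures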; conditions: S. cerevisiae cln2 rad14 strain, hits give high values
Summary of the method: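 Yeast strain cln2 rad14, bearing defects in cell cycle control and DNA repair, serves as the test system; values reflect growth inhibition compared with vehicle.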

[5] = NCI Yeast Anticancer Drug Screen. Data for the bub3 strain (AID 167); conditions: S. cerevisiae bub3 mutant strain, hits give high values
Summary of the method: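 Mutant yeast screening strain plus compound; vehicle-treated cultures serve as the 0% inhibition reference.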

[6] = NCI Yeast Anticancer Drug Screen. Data for the mlh1 rad18 strain (AID 175); conditions: S. cerevisiae mlh1 rad18 strain growth inhibition, hits give high values
Summary of the method: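 Steps: expose repair-defective yeast to compound; measure growth; express inhibition against vehicle-treated controls.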

[7] = at 5.0 µM (retest, dose inferred, filed as 0.5)
[8] = at 50.0 µM (retest, dose inferred, filed as 5.0)

Measured: growth inhibition

COc1cccc2c1C(=O)c1c(O)c3c(c(O)c1C2=O)C[C@@](O)(C(=O)CO)CC3OC1CC(O)C(O)C(C)O1 (some centres undefined)
active: [1]; at 50.0 µM unless noted 72%
inactive: [2]; at 50.0 µM unless noted 52.8% | [3]; at 50.0 µM unless noted 33.2% | [4]; at 50.0 µM unless noted 28.8% | [5]; at 50.0 µM unless noted 63.2%

CN(C)c1ccc(/C=C\C(=O)c2ccccc2)cc1
active: [3]; [8] 75% | [5]; [8] 77%
inactive: [1]; [7] 7% | [1]; [8] 57% | [2]; [7] 1% | [2]; [8] 28% | [3]; [7] 6% | [4]; [7] 13% | [4]; [8] 15% | [5]; [7] 8% | [6]; [7] 32% | [6]; [8] 53%

NN1CCOC(c2ccccc2)C1 (centres undefined)
inactive: [1]; [7] 15% | [1]; [8] 57% | [2]; [7] 11% | [2]; [8] 24% | [3]; [7] 7% | [3]; [8] 49% | [4]; [7] 0% | [4]; [8] 4% | [5]; [7] 34% | [5]; [8] 61% | [6]; [7] -12% | [6]; [8] 28%

Clc1ncc(Cl)c(Cl)n1
inactive: [1]; at 50.0 µM unless noted 68.7% | [2]; at 50.0 µM unless noted 18.6% | [3]; at 50.0 µM unless noted -46.8% | [4]; at 50.0 µM unless noted -22.5% | [5]; at 50.0 µM unless noted -50.8%

C=CCc1cc(-c2cc(CC=C)c(O)c(CN(CC)CC)c2)cc(CN(CC)CC)c1O
inactive: [1]; at 50.0 µM unless noted -9% | [2]; at 50.0 µM unless noted -5.2% | [3]; at 50.0 µM unless noted -20% | [4]; at 50.0 µM unless noted -18% | [5]; at 50.0 µM unless noted -12.1%

C[C@H]1CC(=O)[C@@]2(O)C#C/C=C\C#C[C@@H]3Nc4c(cc(O)c5c4C(=O)c4ccccc4C5=O)[C@]24O[C@]314
active: [1]; at 50.0 µM unless noted 78% | [2]; at 50.0 µM unless noted 82% | [3]; at 50.0 µM unless noted 85.2% | [4]; at 50.0 µM unless noted 86.9% | [5]; at 50.0 µM unless noted 85.8%

Nc1nc(Cl)c(C=O)c(NCC2(CO)CC(CCc3ccccc3)C2)n1 (centres undefined)
inactive: [1]; at 50.0 µM unless noted 15.4% | [2]; at 50.0 µM unless noted 9.95% | [3]; at 50.0 µM unless noted -32.8% | [4]; at 50.0 µM unless noted -2.2% | [5]; at 50.0 µM unless noted -22%

Fc1ccc([I+]c2ccc(F)cc2)cc1
active: [1]; [8] 89% | [3]; [8] 84% | [5]; [8] 90% | [6]; [8] 81%
inactive: [1]; [7] 12% | [2]; [7] 2% | [2]; [8] 43% | [3]; [7] 24% | [4]; [7] 9% | [4]; [8] 32% | [5]; [7] 33% | [6]; [7] 17%

CC(O)C(=O)NC1CCCCC1 (centres undefined)
inactive: [1]; [7] 3% | [1]; [8] 26% | [2]; [7] 1% | [2]; [8] 1% | [3]; [7] 1% | [3]; [8] 12% | [4]; [7] 1% | [4]; [8] 3% | [5]; [7] 2% | [5]; [8] -4% | [6]; [7] 3% | [6]; [8] 17%

Cc1nc2c(n1-c1ccc(Br)cc1)C(=O)c1ccccc1C2=O
inactive: [1]; at 50.0 µM unless noted 33.9% | [2]; at 50.0 µM unless noted -17.9% | [3]; at 50.0 µM unless noted -4.4% | [4]; at 50.0 µM unless noted 12.3% | [5]; at 50.0 µM unless noted -30.2%

COc1ccc(Nc2ccc3ccccc3c2)cc1
active: [5]; [8] 72%
inactive: [1]; [7] 6% | [1]; [8] 0% | [2]; [7] -2% | [2]; [8] -1% | [4]; [7] -4% | [4]; [8] -17% | [5]; [7] 3% | [6]; [7] -31% | [6]; [8] -7%

O=C(Cc1ccccc1)c1ccc(O)c(Cl)c1
inactive: [1]; [7] 20% | [2]; [7] 2% | [3]; [7] 18% | [4]; [7] 12% | [5]; [7] 7% | [6]; [7] -11%
active: [1]; [8] 99% | [2]; [8] 99% | [3]; [8] 99% | [4]; [8] 96% | [5]; [8] 99% | [6]; [8] 97%

N#CC(C#N)N=Nc1ccc(Cl)cc1
active: [1]; [8] 83% | [2]; [8] 73% | [4]; [8] 73% | [5]; [8] 72% | [6]; [8] 87%
inactive: [1]; [7] 26% | [2]; [7] 18% | [4]; [7] 1% | [5]; [7] 9% | [6]; [7] -1%

C/C(CC(C)C(=O)O)=N/NC(N)=O (centres undefined)
inactive: [1]; [7] 0% | [1]; [8] 34% | [2]; [7] -8% | [2]; [8] 5% | [3]; [7] 0% | [3]; [8] 40% | [4]; [7] -6% | [4]; [8] -2% | [5]; [7] -1% | [5]; [8] 20% | [6]; [7] -31% | [6]; [8] 43%

C/C(=N\NC(=S)N1CCC(N2CCCCC2)CC1)c1ccccn1
active: [1]; at 50.0 µM unless noted 83.8% | [2]; at 50.0 µM unless noted 88.1% | [3]; at 50.0 µM unless noted 88% | [4]; at 50.0 µM unless noted 84.8% | [5]; at 50.0 µM unless noted 86%

C=C1COC(O)(C2OCOC(C3CC(=O)NC(=O)C3)C2O)C1C (centres undefined)
active: [1]; at 50.0 µM unless noted 88% | [2]; at 50.0 µM unless noted 91.2% | [3]; at 50.0 µM unless noted 91.5% | [4]; at 50.0 µM unless noted 89.8% | [5]; at 50.0 µM unless noted 89.2%

CC(C)NC(=O)N/C=C(\C#N)C(N)=O
active: [1]; [8] 70%
inactive: [1]; [7] 4% | [2]; [7] -1% | [2]; [8] 21% | [3]; [7] 4% | [3]; [8] 63% | [4]; [7] 2% | [4]; [8] 1% | [5]; [7] -3% | [5]; [8] 20% | [6]; [7] -39% | [6]; [8] 16%
